An excerpt weighted towards active compounds, which were near 32% of everything screened.
CYP2C9 activ – increases human cytochrome P450 2C9 activity; recombinant CYP2C9, luciferin-H conversion, luminescence; active compounds read high; factor 1 = untreated enzyme, 0 = blocked; activation factor at 5 µM; actives 1.4% (n = 96,000); AID 1024;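 active = activation factor of 2 or more for CYP2C9 at a 5 µM dose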
PostGolgi yeast – growth inhibition of a yeast mutant, post-Golgi transport screen. post-Golgi transport phenotypic cell assay. inhibition, % at 10 µM. actives 0.9% (n = 98,000). AID 739;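 also: yeast cells grown in 1536-well plates; yeast grown about 18 h at 30C before absorbance read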
CYP2C19 inh – blocks human cytochrome P450 2C19; P33261; CYP2C19 Supersomes, luciferin-H EGE luminescence, 30 min; inhibition, % at 5 µM; actives 21% (n = 96,000); AID 778;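 active = CYP2C19 inhibition above a set limit at 5 µM in the primary screen, cut at about 50% in these data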
Target sequence (P33261 whole entry, looked up): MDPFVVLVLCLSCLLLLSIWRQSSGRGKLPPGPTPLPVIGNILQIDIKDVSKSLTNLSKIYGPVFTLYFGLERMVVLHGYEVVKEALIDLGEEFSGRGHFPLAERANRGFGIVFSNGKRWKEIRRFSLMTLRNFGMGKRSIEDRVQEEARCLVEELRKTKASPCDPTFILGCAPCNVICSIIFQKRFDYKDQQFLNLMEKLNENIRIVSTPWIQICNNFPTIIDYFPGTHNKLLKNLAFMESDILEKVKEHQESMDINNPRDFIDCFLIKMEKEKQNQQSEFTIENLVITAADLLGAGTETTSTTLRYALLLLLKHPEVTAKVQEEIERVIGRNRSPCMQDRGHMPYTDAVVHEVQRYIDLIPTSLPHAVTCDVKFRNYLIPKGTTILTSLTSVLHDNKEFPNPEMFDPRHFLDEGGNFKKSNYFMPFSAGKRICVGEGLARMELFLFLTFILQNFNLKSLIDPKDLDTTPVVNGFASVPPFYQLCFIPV
CYP2C9 inhib – human CYP2C9 inhibition; inhibition, % at 5 µM; actives 20% (n = 96,000); CYP2C9 Supersomes, luciferin-H conversion, luminescence; AID 777; P11712;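 active = blocking of liver enzyme CYP2C9 beyond about 50% at 5 µM, limit read from the data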
PostGolgi ctrl – growth of the yeast control strain, post-Golgi counter-screen | actives 5% (n = 98,000) | efflux-deficient yeast background strain, growth absorbance A615, 16 h | inhibition, % at 10 µM | AID 738
CYP2C19 act – increases human CYP2C19 enzyme activity. activation factor at 5 µM. P33261. recombinant CYP2C19, luciferin-H EGE luminescence; active compounds read high; 0 = fully inhibited enzyme, 1 = untreated enzyme. 96,000 tested, under 10 active. AID 1025;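 active = activation factor of at least 2 at 5 µM in the primary screen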
Large screens that a line does not name were inactive. Rule as the data show it, unless noted: active = inhibition above about 30%; inactive = the rest.

Cc1ccc(C(=O)N2CCN(c3ccc(NC(=O)c4ccc(Br)o4)cc3)CC2)cc1	CYP2C9 inhib 50.2
CCOC(=O)c1sc(N)c(C#N)c1COC(=O)CNC(=O)c1cc(OC)c(OC)c(OC)c1	CYP2C19 inh 53, CYP2C9 inhib 64
COc1cc(S(=O)(=O)Nc2ccccn2)ccc1F	CYP2C9 activ 2.1
CCSc1nc(O)c(CC)c(=O)n1C(C)CC (stereo not given)	none
NC12CC3CC(C1)CC(CO)(C3)O2	none
CN(C)S(=O)(=O)N1CCc2ccccc21	CYP2C9 activ 2.3
C(=C/c1ccnc2nc(SC/C=C/c3ccccc3)nn12)/c1ccccc1	CYP2C9 inhib 79
CCCc1nnc(NC(=O)CCC(=O)N2CCCCC2CC)s1 (stereo not given)	none
COCCSc1nnc(NC(=O)C(C)(C)C)s1	none
COc1ccc(/C=N/NS(=O)(=O)c2ccccc2)cc1OC(=O)c1ccc(C)cc1	CYP2C9 inhib 89
COc1ccc(NS(=O)(=O)c2ccc(NC(=O)C3CCCO3)cc2)cc1 (stereo not given)	CYP2C19 inh 69, CYP2C9 inhib 65
CCn1c(CCNC(=O)c2cccs2)nnc1SCC(=O)NC1CCCCC1	none
COCc1[nH]nc2c1C(c1ccc(OC)cc1)C(C#N)=C(N)O2 (stereo not given)	none
CCOc1ccc(NC(=O)N[C@@H](CCSC)C(=O)OC)cc1	none
COc1ccc2[nH]cc(CCN3C(=O)CCC3=O)c2c1	none
CC(C)Nc1nc(Cl)nc(NNC(=O)C(C)Oc2ccccc2)n1 (stereo not given)	none
Cn1c(SCC(=O)Nc2ccccc2F)nnc1-c1ccc(S(=O)(=O)N2CCOCC2)cc1	none
C=CCSC1=NC(N)=C(C#N)C2(CCCCC2)C1C(N)=O (stereo not given)	CYP2C19 inh 88.8
O=C(CCCOc1ccc(Cl)cc1)N1CCOCC1	CYP2C19 inh 87.4
CC(C)C(=O)Nc1cc(=O)[nH]c2ncnn12	none
CCOc1ccccc1NC(=O)N1CCC(NC(=O)c2ccccc2C)CC1	CYP2C9 activ 2.3
O=C(Cn1ncc2c3ccccc3n(Cc3ccccc3)c2c1=O)N1CCN(c2ncccn2)CC1	CYP2C19 inh 98.3, CYP2C9 inhib 76.9
CCOC(=O)c1ccc(NC(=O)CSc2nnc(-c3cccs3)n2CC)cc1	none
O=C1CCCCC1C(Nc1ccc(Br)cc1)c1ccccc1 (stereo not given)	CYP2C9 inhib 62
CN(C(=O)COc1cc(=O)n(C)c2ccccc12)c1ccc(Cl)cc1	none
COc1ccccc1C(=O)NC(=Nc1nc2ccccc2o1)NC(=O)c1ccccc1OC	CYP2C19 inh 65.4, CYP2C9 inhib 73.2
Cc1ccc(S(=O)(=O)c2c(C)nn(C(C)(C)C)c2OC(=O)c2ccc(Br)o2)cc1	PostGolgi yeast 49.6, CYP2C19 inh 69.8, CYP2C9 inhib 95.1
CCN(CC)C(=O)CSc1ncnc2sc(-c3ccccc3)cc12	CYP2C19 inh 96.6, CYP2C9 inhib 92.9
COc1ccc(CN(C(=O)c2ccco2)c2ccc(C)cc2)cc1OC	CYP2C19 inh 65, CYP2C9 inhib 63
O=c1c2ccccc2nc(-c2ccoc2)n1CCc1ccccc1	CYP2C19 inh 58, CYP2C9 inhib 56, PostGolgi ctrl 41
O=C(CCC(=O)c1cccs1)NCc1ccc(F)cc1	CYP2C19 inh 72.5
CCc1ccc(C2CC(=O)NC(SCC(=O)OC(C)C)=C2C#N)cc1 (stereo not given)	CYP2C19 inh 87, CYP2C9 inhib 93
C=C(C)c1cccc(C(C)(C)NC(=O)NCC2COCCO2)c1 (stereo not given)	none (no result: CYP2C9 activ, CYP2C19 inh, CYP2C9 inhib, CYP2C19 act)
C=CCn1c(O)c(C2=c3ccccc3=NC2=O)s/c1=N/c1nccs1	CYP2C9 inhib 61.0
COC(=O)C1=C(C)N=C2SC(C)C(=O)N2C1c1cccs1 (stereo not given)	none
CCOC(=O)c1c(NC(=O)c2cc(C)oc2C)sc(C(=O)Nc2ccc(Cl)cc2)c1C	none
CCOC(=O)C1CCN(C(c2cccc(F)c2)c2sc3nc(C)nn3c2O)CC1 (stereo not given)	PostGolgi ctrl 37 (no result: CYP2C9 activ, CYP2C19 inh, CYP2C9 inhib, CYP2C19 act)
CC1CCCC(NC(=O)Nc2cccs2)C1C (stereo not given)	none
O=C1c2cccc3c([N+](=O)[O-])ccc(c23)C(=O)N1c1ccc(Cl)cn1	PostGolgi yeast 68
CC(C)n1c(CCC(=O)O)ccc1-c1ccccc1	none
Cc1ccccc1NS(=O)(=O)c1cc(C(=O)NCCC2=CCCCC2)ccc1C	none
c1ccc(-c2noc(C34CC5CC(CC(C5)C3)C4)n2)nc1	none
CN(C)c1nc(OCCOC(=O)Nc2ccc(Cl)cc2Cl)nc(N(C)C)n1	CYP2C19 inh 97.7, CYP2C9 inhib 52.6, PostGolgi ctrl 33.8
CS(=O)(=O)N(CC(=O)Nc1ccc2c(c1)OCCO2)Cc1ccc(Cl)cc1	none
COc1cccc(OC)c1-c1nn2c(-c3ccccc3Cl)nnc2s1	CYP2C19 inh 82, PostGolgi ctrl 38
Cc1ccc(N2CC(C(=O)N3CCN(c4ccccc4)CC3)CC2=O)cc1 (stereo not given)	none
O=S(=O)(Nc1ccc(Cc2ccncc2)cc1)c1ccc(Br)cc1	CYP2C19 inh 100, CYP2C9 inhib 99
COc1ccc(-c2cc3ccccc3oc2=O)cc1NC(=O)c1cccnc1	none
O=C(Nc1ccc(Cl)cc1)N1CCSCC1	CYP2C19 inh 60.5, PostGolgi ctrl 43.8
C=CC[N+](C)(C)C/C(Cl)=C(\Cl)c1ccccc1	CYP2C9 inhib 54.8
O=C1C(c2ccncc2)=C(O)c2ccccc21	CYP2C9 inhib 92
CCOc1ccc(N2C(=O)/C(=C/c3cc(OC)c(OC)c(OC)c3)N(CC(=O)OC)C2=S)cc1	CYP2C19 inh 53.9
Cn1cnnc1SCc1ccccc1	none
Cc1cc(C)c2c(c1)/C(=C/C(=O)c1ccc(Br)s1)C(=O)N2	PostGolgi yeast 103, PostGolgi ctrl 71
CCOC(=O)C1CCN(C(c2cc3ccc(C)c(C)c3[nH]c2=O)c2nnnn2C2CCCCC2)CC1 (stereo not given)	CYP2C19 inh 80, CYP2C9 inhib 90
CC(NC(=O)CCCCCN1C(=O)c2ccccc2C1=O)c1ccc2c(c1)CCCC2 (stereo not given)	CYP2C9 inhib 92
Cn1c(=O)cc(N2CCc3ccccc32)[nH]c1=O	none
